According to PubChem BioAssay (EPA / NIEHS):
Values joined by “and” are separate entries in the source; they are usually repeats but may differ in a detail not shown here. Equal values may be shown once. More than one record can exist for a structure, and the calls need not agree. Active and inactive are the calls of the source. The calls were made as follows: active = hit-call score of the fitted dose curve at least 0.9, where 1 is the maximum; inactive = score below 0.9.

Test system: not listed separately
Experiment: ATG_BRE_CIS: Attagene CIS-FACTORIAL HepG2 Assay for human Bone Morphogenetic Protein (BMP) Response Element (BRE) (AID 2282933)
Details: HepG2 BMP response element reporter, Attagene transcription factor profiling; actives raise or lower the signal
Summary of the method: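 Gain- or loss-of-signal was derived by bidirectional fitting against DMSO controls. The signal came from reporter mRNA, measured by RT-PCR and capillary electrophoresis, in HepG2 cells transiently carrying multiple reporter units and dosed for 24 h.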

| SMILES | outcome | AC50 |
| --- | --- | --- |
| CC(C)CCCCCCOC(=O)CCCCC(=O)OCCCCCCC(C)C | inactive |  |
| NC(=O)N1C(=O)C(C(=O)c2cc(Cl)cs2)c2cc(F)c(Cl)cc21 (configuration not stated) | inactive |  |
| CC#C[C@]1(O)CC[C@H]2[C@@H]3CCC4=CC(=O)CCC4=C3[C@@H](c3ccc(N(C)C)cc3)C[C@@]21C |  | 22.4 µM (active) [middle of 4 runs] |
| CCCCCCC(=O)O | inactive |  |
| O=C1OC2(c3ccccc31)c1cc(Br)c(O)c(Br)c1Oc1c2cc(Br)c(O)c1Br | inactive |  |
| CC[C@H](c1ccc(O)cc1)[C@@H](CC)c1ccc(O)cc1 | inactive |  |
| CCCOc1sc(C(=O)N2CCC(c3cc(CN)ccc3F)CC2)c(C)c1Br | inactive |  |
| CC(O)CO (configuration not stated) | inactive |  |
| O=C(O)c1ccccc1C(c1ccc(O)cc1)c1ccc(O)cc1 | inactive |  |
| NCC(F)(F)C(F)(F)C(F)(F)C(F)(F)C(F)(F)C(F)(F)C(F)(F)F | inactive |  |
| Oc1cccc(O)c1 |  | 29.7 µM (active) |
| CC(C)(C)c1cc(C(C)(C)C)c(O)c(C(C)(C)C)c1 | inactive |  |
| CCCCC(CC)COC(=O)CCCCC(=O)OCc1ccccc1 (configuration not stated) | inactive |  |
| CN1CCC[C@H]1c1cccnc1 | inactive |  |
| OC1CCC(C2CCCCC2)CC1 (configuration not stated) | inactive |  |
| CCCCCCCCCCCCc1ccccc1S(=O)(=O)O | inactive |  |
| COCC(C)O (configuration not stated) | inactive |  |
| CC(C)(C)c1cccc(C(C)(C)C)c1O | inactive |  |

| SMILES | outcome | AC50 |
| --- | --- | --- |
| Cc1cc(C)c(O)c(C)c1 | inactive |  |
| CC(C)(C)c1ccc(O)c(C(C)(C)C)c1 | inactive |  |
| Oc1cc2ccccc2c2ccccc12 | inactive |  |
| N#C[C@@H]1CC(F)(F)CN1C(=O)CNC1CC2CCC(C1)N2c1ncccn1 (some centres not stated) | inactive |  |
| O=C(OCCOCCOC(=O)c1ccccc1)c1ccccc1 | inactive |  |
| CC(O)C(=O)O (configuration not stated) | inactive |  |
| COc1ccc([N+](=O)[O-])cc1N | inactive |  |
| Cc1ccc(S(=O)(=O)O)c(C)c1 | inactive |  |
| NC(=O)N(O)[C@@H]1C=C[C@H](Oc2cccc(Oc3ccc(F)cc3)c2)C1 | inactive |  |
| CCC(C)(C)C1CCC(O)CC1 (configuration not stated) | inactive |  |
| FC(F)(I)C(F)(F)C(F)(F)C(F)(F)C(F)(F)C(F)(F)I | inactive |  |
| c1ccc2c(c1)ccc1ccccc12 | inactive |  |
| CCOC(=O)CC(O)(CC(=O)OCC)C(=O)OCC | inactive |  |
| CCCCCCCCCCCCCC[N+](C)(C)C |  | 13.1 µM (active) and 4.06 µM (active) |
| Nc1cccc2c(N)cccc12 | inactive |  |
| C[C@@H]1C[C@H]2[C@@H]3CCC4=CC(=O)C=C[C@]4(C)[C@@]3(F)[C@@H](O)C[C@]2(C)[C@@]1(O)C(=O)COP(=O)(O)O | inactive |  |
| CCCCCCCCOC(=O)CCCCCCCCC(=O)OCCCCCCCC | inactive |  |
| CC(C)(C)CC(C)(C)c1ccc(O)c(-n2nc3ccccc3n2)c1 | inactive |  |

Target: Retinoic acid receptor alpha (Homo sapiens) (UniProt P10276)
Sequence (P10276 whole entry, looked up): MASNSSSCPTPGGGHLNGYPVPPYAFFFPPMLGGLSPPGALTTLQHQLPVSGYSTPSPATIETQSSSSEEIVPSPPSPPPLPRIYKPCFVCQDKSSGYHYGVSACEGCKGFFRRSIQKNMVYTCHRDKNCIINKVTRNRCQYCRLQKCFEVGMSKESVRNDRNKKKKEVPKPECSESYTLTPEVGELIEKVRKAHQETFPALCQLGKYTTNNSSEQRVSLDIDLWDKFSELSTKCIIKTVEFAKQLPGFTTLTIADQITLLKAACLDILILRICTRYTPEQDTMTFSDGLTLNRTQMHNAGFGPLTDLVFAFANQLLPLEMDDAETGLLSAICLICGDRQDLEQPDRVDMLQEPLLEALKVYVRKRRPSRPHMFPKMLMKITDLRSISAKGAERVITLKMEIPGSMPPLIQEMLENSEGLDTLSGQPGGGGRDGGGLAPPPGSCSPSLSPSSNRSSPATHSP
Experiment: ATG_DR5_RAR_CIS: Attagene CIS-FACTORIAL HepG2 Assay for human Retinoic Acid Receptor Alpha (RARE), DR5 submotif (AID 2282934);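 as to AC50: reporter responds to endogenous RAR alpha beta and gamma in HepG2 not RARA alone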
Details: HepG2 Attagene cis-factorial RARE DR5 reporter, mRNA; actives raise or lower the signal
Summary of the method: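 Reporter transcripts from a DR5-regulated unit, measured via RT-PCR plus capillary electrophoresis, reflect endogenous RAR activity in transiently transfected human HepG2 liver cells. Exposure lasted 24 h; gain or loss of signal scored against DMSO.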

| SMILES | outcome | AC50 |
| --- | --- | --- |
| CC(C)CCCCCCOC(=O)CCCCC(=O)OCCCCCCC(C)C | inactive |  |
| NC(=O)N1C(=O)C(C(=O)c2cc(Cl)cs2)c2cc(F)c(Cl)cc21 (configuration not stated) | inactive |  |
| CC#C[C@]1(O)CC[C@H]2[C@@H]3CCC4=CC(=O)CCC4=C3[C@@H](c3ccc(N(C)C)cc3)C[C@@]21C | inactive | 7.96 µM (active) |
| CCCCCCC(=O)O | inactive |  |
| O=C1OC2(c3ccccc31)c1cc(Br)c(O)c(Br)c1Oc1c2cc(Br)c(O)c1Br | inactive |  |
| CCCOc1sc(C(=O)N2CCC(c3cc(CN)ccc3F)CC2)c(C)c1Br | inactive |  |
| CC(O)CO (configuration not stated) | inactive |  |
| O=C(O)c1ccccc1C(c1ccc(O)cc1)c1ccc(O)cc1 | inactive |  |
| NCC(F)(F)C(F)(F)C(F)(F)C(F)(F)C(F)(F)C(F)(F)C(F)(F)F | inactive |  |
| Oc1cccc(O)c1 | inactive |  |
| CCCCC(CC)COC(=O)CCCCC(=O)OCc1ccccc1 (configuration not stated) | inactive |  |
| OC1CCC(C2CCCCC2)CC1 (configuration not stated) | inactive |  |
| CCCCCCCCCCCCc1ccccc1S(=O)(=O)O | inactive |  |
| CC(C)(C)c1cccc(C(C)(C)C)c1O |  | 100 µM (active) |
| Cc1cc(C)c(O)c(C)c1 |  | 100 µM (active) |
| CC(C)(C)c1ccc(O)c(C(C)(C)C)c1 | inactive |  |
| Oc1cc2ccccc2c2ccccc12 | inactive |  |
| N#C[C@@H]1CC(F)(F)CN1C(=O)CNC1CC2CCC(C1)N2c1ncccn1 (some centres not stated) | inactive |  |
| O=C(OCCOCCOC(=O)c1ccccc1)c1ccccc1 | inactive |  |
| CC(O)C(=O)O (configuration not stated) | inactive |  |
| COc1ccc([N+](=O)[O-])cc1N | inactive |  |
| NC(=O)N(O)[C@@H]1C=C[C@H](Oc2cccc(Oc3ccc(F)cc3)c2)C1 | inactive |  |
| CCC(C)(C)C1CCC(O)CC1 (configuration not stated) | inactive |  |
| FC(F)(I)C(F)(F)C(F)(F)C(F)(F)C(F)(F)C(F)(F)I | inactive |  |
| c1ccc2c(c1)ccc1ccccc12 | inactive |  |
| CCOC(=O)CC(O)(CC(=O)OCC)C(=O)OCC | inactive |  |
| CCCCCCCCCCCCCC[N+](C)(C)C | inactive |  |
| Nc1cccc2c(N)cccc12 | inactive |  |
| CCCCCCCCOC(=O)CCCCCCCCC(=O)OCCCCCCCC | inactive |  |
| CC(C)(C)CC(C)(C)c1ccc(O)c(-n2nc3ccccc3n2)c1 | inactive |  |
